# Experimental data as given in a collection of fitness landscapes (doi:10.1126/science.1257360).
# Over roughly 140,000 sequences, “enrichment ratio after two sorts for PhoP signalling” has its median near 0; the highest 2% begin near 11. This is one part of a sample in which the highest values are shown more often than they occur.
# B1: PhoQ; a variant is named by its letters at X, in order, P23837 (parent)
# chain: MKKLLRLFFPLSLRVRFLLATAAVVLVLSLAYGMVALIGYSVSFDKTTFRLLRGESNLFYTLAKWENNKLHVELPENIDKQSPTMTLIYDENGQLLWAQRDVPWLMKMIQPDWLKSNGFHEIEADVNDTSLLLSGDHSIQQQLQEVREDDDDAEMTHSVAVNVYPATSRMPKLTIVVVDTIPVELKSSYMVWSWFIYVLSANLLLVIPLLWVAAWWSLRPIEALAKEVRELEEHNRELLNPATTRELTSLVRNLNRLLKSERERYDKYRTTLTDLTHSLKTPLXXLQXXLRSLRSEKMSVSDAEPVMLEQISRISQQIGYYLHRASMRGGTLLSRELHPVAPLLDNLTSALNKVYQRKGVNISLDISPEISFVGEQNDFVEVMGNVLDNACKYCLEFVEISARQTDEHLYIVVEDDGPGIPLSKREVIFDRGQRVDTLRPGQGVGLAVAREITEQYEGKIVAGESMLGGARMEVIFGRQHSAPKDE
# Variants of: B1
# Experiment: enrichment ratio after two sorts for PhoP signalling (ratio (wild type AVST 3.29)); higher = more functional
# Conditions: with PhoP (E. coli)
row,Variant,enrichment ratio
1,APLV,≤ 0.25
2,RGLV,≤ 0.25
3,SGHK,≤ 0.25
4,SGLV,17.9
5,AGLV,12.7
6,VHLV,≤ 0.25
7,VGLV,12.3
8,VRLV,≤ 0.25
9,TGLV,12.3
10,NGLV,6.65
11,CFLV,≤ 0.25
12,LWQD,≤ 0.25
13,FDMF,≤ 0.25
14,VNQQ,≤ 0.25
15,YCCF,≤ 0.25
16,NGGQ,≤ 0.25
17,MMPC,≤ 0.25
18,LNWD,≤ 0.25
19,VQIE,≤ 0.25
20,QIPP,≤ 0.25
21,MGLV,15.2
22,GGLV,13.7
23,GYLV,≤ 0.25
24,MGLA,2.09
25,NILV,0.722
26,MGLW,≤ 0.25

row,Variant,enrichment ratio
1,YFRP,≤ 0.25
2,IDDH,≤ 0.25
3,FGGG,≤ 0.25
4,FGMG,0.824
5,FGMV,16.7
6,FGGQ,3.04
7,FGMI,11.8
8,FGMQ,21.1
9,FGMD,≤ 0.25
10,FGMS,0.618
11,FGMW,≤ 0.25
12,YKMH,≤ 0.25
13,HWMV,≤ 0.25
14,RAPQ,≤ 0.25
15,ATVM,6.8
16,STPC,≤ 0.25
17,MGWI,1.07
18,MGVA,≤ 0.25
19,MGVV,15.6
20,MGWV,6.77
21,TGYF,1.56
22,MGVK,≤ 0.25
23,MGYF,12.2
24,MGGS,17.9
25,MGYV,13.4
26,TGVV,0.277

row,Variant,enrichment ratio
1,MGHV,2.03
2,RGYF,≤ 0.25
3,MMRA,≤ 0.25
4,DQCN,≤ 0.25
5,MMLA,≤ 0.25
6,ASGS,3.2
7,MGKH,≤ 0.25
8,MGGA,24.1
9,MGDS,≤ 0.25
10,MGKI,≤ 0.25
11,MGGQ,2.83
12,MGYQ,14
13,MGGD,≤ 0.25
14,MTYQ,2.5
15,MGCV,14
16,MGGH,20.1
17,MGDI,≤ 0.25
18,MGCI,5.38
19,SGGC,10.9
20,HITM,≤ 0.25
21,PRMN,≤ 0.25
22,EYFG,≤ 0.25
23,DTNW,≤ 0.25
24,LCAW,≤ 0.25
